Source: ChEMBL document CHEMBL3988442, “University of Dundee, Small-Polar-MMV Screening Library” (2021)
For some assays here: Entries with a potency or affinity are not part of this list.

Columns and labels:
Design in all cases: scale not given: direction of the effect not stated beside the values
[1] = biological target: Protein translocase subunit SecA (Escherichia coli (strain K12)) (UniProt P10408); assay: Assay to Identify E. coli SecA ATPase Inhibitors; type: functional; conditions: 30 µM
Protein translocase subunit SecA (Escherichia coli (strain K12)), sequence (P10408 whole entry): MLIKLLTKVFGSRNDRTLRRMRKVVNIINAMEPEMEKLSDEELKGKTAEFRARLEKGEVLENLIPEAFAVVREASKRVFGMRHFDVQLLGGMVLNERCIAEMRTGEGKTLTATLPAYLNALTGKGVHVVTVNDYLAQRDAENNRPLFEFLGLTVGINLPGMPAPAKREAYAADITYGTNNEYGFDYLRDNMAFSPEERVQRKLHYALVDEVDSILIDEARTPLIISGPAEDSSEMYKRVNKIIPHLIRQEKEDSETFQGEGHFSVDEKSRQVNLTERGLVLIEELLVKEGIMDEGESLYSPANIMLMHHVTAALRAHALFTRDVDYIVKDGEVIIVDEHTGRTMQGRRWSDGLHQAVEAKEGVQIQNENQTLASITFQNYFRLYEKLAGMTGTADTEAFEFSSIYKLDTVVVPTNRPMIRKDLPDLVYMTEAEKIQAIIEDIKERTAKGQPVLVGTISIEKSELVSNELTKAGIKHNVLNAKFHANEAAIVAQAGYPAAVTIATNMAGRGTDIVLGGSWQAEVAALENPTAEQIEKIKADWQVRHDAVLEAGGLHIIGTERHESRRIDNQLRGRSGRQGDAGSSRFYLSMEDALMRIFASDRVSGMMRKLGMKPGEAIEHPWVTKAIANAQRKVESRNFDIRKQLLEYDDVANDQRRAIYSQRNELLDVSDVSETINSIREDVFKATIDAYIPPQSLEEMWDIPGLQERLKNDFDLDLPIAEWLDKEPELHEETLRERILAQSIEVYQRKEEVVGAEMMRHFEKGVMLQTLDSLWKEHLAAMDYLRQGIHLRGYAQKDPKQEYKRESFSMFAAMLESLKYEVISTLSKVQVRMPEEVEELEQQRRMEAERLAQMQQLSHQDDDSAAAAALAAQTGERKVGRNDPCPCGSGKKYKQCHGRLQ

[2] = biological target: T1, Ubiquitin-activating enzyme e1, putative (Leishmania donovani (strain BPK282A1)) (UniProt E9BSI1); assay: Leishmania donovani Ubiquitin Activating Enzyme (LdE1); type: functional; conditions: 30 µM
T1 sequence (whole entry): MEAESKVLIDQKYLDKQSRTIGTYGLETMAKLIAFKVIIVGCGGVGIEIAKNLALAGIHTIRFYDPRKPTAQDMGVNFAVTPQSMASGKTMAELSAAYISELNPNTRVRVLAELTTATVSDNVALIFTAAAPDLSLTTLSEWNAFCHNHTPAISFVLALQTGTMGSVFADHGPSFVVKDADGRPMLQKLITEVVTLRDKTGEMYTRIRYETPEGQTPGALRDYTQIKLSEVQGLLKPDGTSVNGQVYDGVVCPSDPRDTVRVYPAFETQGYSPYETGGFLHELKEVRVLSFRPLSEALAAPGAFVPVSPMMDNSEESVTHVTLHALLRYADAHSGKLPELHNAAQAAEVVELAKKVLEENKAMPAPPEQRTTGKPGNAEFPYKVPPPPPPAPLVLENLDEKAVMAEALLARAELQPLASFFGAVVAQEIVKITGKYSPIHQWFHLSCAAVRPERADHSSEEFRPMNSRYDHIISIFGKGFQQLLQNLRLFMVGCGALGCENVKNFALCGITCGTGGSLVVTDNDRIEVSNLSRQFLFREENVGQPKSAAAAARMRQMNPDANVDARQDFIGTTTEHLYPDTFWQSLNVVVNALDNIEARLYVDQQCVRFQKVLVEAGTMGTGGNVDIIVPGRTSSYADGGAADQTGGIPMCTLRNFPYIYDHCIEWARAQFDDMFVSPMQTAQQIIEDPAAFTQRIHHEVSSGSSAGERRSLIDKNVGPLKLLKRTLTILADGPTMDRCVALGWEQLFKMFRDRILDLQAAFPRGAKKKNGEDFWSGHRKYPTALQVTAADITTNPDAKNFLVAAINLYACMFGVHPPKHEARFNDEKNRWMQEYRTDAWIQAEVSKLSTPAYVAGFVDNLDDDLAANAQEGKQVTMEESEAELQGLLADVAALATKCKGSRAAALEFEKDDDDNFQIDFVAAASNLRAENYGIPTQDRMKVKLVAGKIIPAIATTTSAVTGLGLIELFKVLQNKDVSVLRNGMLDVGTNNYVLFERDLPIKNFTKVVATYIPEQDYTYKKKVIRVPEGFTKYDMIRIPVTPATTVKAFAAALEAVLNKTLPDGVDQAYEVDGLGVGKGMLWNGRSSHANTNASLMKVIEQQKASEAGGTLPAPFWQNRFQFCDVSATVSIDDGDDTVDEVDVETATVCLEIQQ

[3] = biological target: AMP-activated protein kinase, AMPK (Homo sapiens) (UniProt P54646+O43741+P54619+Q9UGJ0+Q9Y478+Q13131+Q9UGI9); assay: AMP-dependent Kinase enzyme assay. An in vitro enzyme assay that detects ADP turnover that is directly proportional to AMPK activity. This uses naive AMPK that is activated during the assay with MK-8722; type: functional; conditions: 30 µM
[4] = biological target: Sialic acid-binding Ig-like lectin 9 (Homo sapiens) (UniProt Q9Y336); assay: Hs-Siglec9 ALPHAscreen SOP 20170721; conditions: 10 µM
Sialic acid-binding Ig-like lectin 9 (Homo sapiens), sequence (Q9Y336 whole entry): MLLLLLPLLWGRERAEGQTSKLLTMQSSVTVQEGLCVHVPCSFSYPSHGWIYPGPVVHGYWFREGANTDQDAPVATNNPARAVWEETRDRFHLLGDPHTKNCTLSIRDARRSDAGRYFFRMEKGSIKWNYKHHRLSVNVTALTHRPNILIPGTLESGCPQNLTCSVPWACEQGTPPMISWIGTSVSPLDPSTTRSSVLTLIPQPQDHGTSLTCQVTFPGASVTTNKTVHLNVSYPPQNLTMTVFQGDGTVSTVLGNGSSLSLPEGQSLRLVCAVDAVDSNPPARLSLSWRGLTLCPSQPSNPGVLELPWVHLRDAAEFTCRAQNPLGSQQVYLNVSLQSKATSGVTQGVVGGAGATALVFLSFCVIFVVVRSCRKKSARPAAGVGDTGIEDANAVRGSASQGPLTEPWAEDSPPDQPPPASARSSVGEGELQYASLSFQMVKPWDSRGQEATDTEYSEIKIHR

Trypanosoma cruzi = assay: Trypanosoma cruzi phosphomannomutase and mannose-1-phosphate guanylyltransferase assay; type: functional; conditions: 10 µM
[5] = biological target: T2, Arginase-2, mitochondrial (Homo sapiens) (UniProt P78540); assay: in vitro enzyme assay to detect the production of urea directly proportional to the activity of Arginase II; type: functional; conditions: 33.3 µM; also: in the data most compounds retested in dose-response had high values
T2 sequence (whole entry): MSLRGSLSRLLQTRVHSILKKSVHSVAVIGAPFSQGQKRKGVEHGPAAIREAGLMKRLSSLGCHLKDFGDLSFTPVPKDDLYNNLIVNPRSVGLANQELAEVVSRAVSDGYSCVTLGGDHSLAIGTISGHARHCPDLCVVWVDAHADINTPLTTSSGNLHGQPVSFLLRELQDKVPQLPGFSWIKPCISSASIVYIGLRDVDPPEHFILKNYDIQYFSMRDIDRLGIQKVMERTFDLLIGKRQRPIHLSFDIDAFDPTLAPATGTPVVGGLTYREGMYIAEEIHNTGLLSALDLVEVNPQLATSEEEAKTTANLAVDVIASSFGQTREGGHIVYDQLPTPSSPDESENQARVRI

[6] = biological target: T3, Proteasome subunit beta (Trypanosoma cruzi) (UniProt O96673); assay: Trypanosoma cruzi proteasome chymotrypsin-like activity (TcProtChymo) assay.; also: in the data most compounds retested in dose-response had high values; type: functional; conditions: 9.37 µM
T3 sequence (whole entry): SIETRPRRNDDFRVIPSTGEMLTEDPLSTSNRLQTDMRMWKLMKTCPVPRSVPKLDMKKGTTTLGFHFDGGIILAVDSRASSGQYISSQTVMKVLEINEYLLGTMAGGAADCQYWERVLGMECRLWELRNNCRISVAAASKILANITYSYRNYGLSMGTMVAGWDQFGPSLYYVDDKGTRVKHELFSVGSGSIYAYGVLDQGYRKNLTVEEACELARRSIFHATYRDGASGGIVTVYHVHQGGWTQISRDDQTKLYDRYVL

Homo sapiens = species on record: Homo sapiens; assay: To identify inhibition of the IFN signalling (Jak-Stat) pathway via expression of an eGFP reporter gene under the control of an IFN-stimulated response element (ISRE) containing MxA promoter.; type: functional; conditions: 30 µM
[7] = biological target: T4, Tyrosyl-tRNA synthetase, putative (Trypanosoma cruzi (strain CL Brener)) (UniProt Q4DSP6); assay: Trypanosoma cruzi tyrosyl tRNA synthetase (TcYRS) _High Tyrosine SOP; type: functional; conditions: 30 µM; also: in the data most compounds retested in dose-response had high values
T4 sequence (whole entry): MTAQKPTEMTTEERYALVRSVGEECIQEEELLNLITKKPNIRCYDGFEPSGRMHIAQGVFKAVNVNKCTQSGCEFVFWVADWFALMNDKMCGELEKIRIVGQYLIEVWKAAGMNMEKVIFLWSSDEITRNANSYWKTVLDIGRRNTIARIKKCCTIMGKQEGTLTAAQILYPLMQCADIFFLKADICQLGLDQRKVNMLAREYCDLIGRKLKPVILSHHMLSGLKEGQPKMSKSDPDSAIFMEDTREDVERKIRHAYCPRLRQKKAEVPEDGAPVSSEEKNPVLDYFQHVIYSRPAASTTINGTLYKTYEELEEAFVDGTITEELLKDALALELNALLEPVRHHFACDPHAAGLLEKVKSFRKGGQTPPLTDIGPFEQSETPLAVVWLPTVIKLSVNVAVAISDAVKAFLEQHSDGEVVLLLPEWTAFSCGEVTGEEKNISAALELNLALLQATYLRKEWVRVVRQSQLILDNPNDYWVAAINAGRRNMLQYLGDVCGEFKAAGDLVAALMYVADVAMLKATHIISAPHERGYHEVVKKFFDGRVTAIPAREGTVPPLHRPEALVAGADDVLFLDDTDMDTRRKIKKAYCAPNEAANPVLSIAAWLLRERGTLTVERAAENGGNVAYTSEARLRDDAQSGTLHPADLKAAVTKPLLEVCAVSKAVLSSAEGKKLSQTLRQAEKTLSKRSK

[8] = biological target: T4, Tyrosyl-tRNA synthetase, putative (Trypanosoma cruzi (strain CL Brener)); assay: Trypanosoma cruzi tyrosyl tRNA synthetase (TcYRS) SOP; type: functional; conditions: 30 µM
[9] = biological target: Chromo domain-containing protein 1 (Saccharomyces cerevisiae (strain ATCC 204508 / S288c) (Baker's yeast)) (UniProt P32657); assay: ScCHD-1 Enzyme Inhibition Assay; type: functional; conditions: 30 µM; also: in the data most compounds retested in dose-response had high values
Chromo domain-containing protein 1 (Saccharomyces cerevisiae (strain ATCC 204508 / S288c) (Baker's yeast)), sequence (P32657 whole entry, the tested form may be a part): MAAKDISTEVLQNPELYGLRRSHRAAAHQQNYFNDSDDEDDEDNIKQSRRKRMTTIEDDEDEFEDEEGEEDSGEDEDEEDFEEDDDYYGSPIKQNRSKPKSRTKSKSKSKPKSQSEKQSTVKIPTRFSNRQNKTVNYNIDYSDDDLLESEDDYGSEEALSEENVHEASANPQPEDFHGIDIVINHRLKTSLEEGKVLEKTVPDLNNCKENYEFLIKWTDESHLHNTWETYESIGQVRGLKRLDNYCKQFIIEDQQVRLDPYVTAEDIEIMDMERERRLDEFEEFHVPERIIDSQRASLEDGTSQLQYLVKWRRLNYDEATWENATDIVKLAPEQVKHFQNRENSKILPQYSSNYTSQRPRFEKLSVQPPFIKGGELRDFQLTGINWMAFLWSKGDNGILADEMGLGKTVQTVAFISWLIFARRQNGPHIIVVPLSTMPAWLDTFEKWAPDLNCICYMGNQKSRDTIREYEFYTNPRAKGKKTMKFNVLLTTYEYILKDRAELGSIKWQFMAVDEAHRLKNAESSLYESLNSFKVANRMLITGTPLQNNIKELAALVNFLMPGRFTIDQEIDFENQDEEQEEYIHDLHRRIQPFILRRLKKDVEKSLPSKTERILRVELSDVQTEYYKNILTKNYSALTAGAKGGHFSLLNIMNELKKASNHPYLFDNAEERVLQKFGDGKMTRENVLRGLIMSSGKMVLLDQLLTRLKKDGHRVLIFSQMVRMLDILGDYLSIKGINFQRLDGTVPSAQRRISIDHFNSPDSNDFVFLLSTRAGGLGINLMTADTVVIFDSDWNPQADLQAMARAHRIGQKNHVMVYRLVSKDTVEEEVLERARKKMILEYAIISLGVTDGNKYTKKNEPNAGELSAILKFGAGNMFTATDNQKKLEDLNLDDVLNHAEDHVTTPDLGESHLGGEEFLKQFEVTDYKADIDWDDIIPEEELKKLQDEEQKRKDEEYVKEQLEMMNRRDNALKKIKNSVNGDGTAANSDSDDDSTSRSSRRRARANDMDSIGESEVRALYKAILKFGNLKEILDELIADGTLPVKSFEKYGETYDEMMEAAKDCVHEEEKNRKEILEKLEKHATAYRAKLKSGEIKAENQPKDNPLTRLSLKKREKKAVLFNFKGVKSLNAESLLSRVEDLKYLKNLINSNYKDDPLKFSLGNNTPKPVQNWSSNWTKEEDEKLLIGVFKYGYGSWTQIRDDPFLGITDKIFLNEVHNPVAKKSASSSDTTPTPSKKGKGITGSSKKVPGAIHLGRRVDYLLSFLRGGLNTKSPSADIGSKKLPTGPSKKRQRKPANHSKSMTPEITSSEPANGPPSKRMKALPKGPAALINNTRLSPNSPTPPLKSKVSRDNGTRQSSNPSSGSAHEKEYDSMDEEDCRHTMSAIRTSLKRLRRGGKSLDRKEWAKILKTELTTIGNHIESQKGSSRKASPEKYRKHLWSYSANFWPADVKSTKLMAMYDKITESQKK

Compound | Percent Effect [1] [%] | Percent Effect [2] [%] | Percent Effect [3] [%] | Percent Effect [4] [%] | Percent Effect (Trypanosoma cruzi) [%] | Percent Effect [5] [%] | Percent Effect [6] [%] | Percent Effect (Homo sapiens) [%] | Percent Effect [7] [%] | Percent Effect [8] [%] | Percent Effect [9] [%]
CN(C)CC(=O)N1Cc2nc(C(=O)NCc3ccncc3)oc2C1 | -0.101 | 13.3 | -4.75 | 4 | 3.86 | -49.3 | 14.4 | -9.53 | 0 | 20 | -6.75
Cc1nnc(N2CCC(CNC(=O)OC(C)(C)C)CC2)c(C#N)c1C | -4.74 | 7.79 | -1.74 | -8.54 | 1.47 | -0.21 | 7.2 | 26.6 | 2.86 | 11.8 | -16.5
CN(C)C(=O)N1CCn2nc(CNC(=O)CCC(F)(F)F)cc2C1 | 0.369 | 6.94 | -0.273 | 2.6 | 4.18 | 13.7 | 10.3 | 15 | 6.32 | 15.4 | -4.37
CCc1cnc(N)nc1NCCN1CCCCC1 | -4.23 | 13 | 1.45 | 11.9 | 6.59 | 2.76 | 7.16 | 4.63 | 7.53 | 16.1 | -7.73
Cc1cnc(Nc2nccnc2C2CCN(C)CC2)s1 | 3.01 | 13.3 | 9.68 | -6.36 | -4.92 | 0.699 | 5.2 | 10.5 | 7.45 | 8.97 | -6.78
Cc1ccccc1N1CCCN(C(=O)CCCS(N)(=O)=O)CC1 | -0.353 | 8.22 | 25.9 | 2.05 | -8.62 | 2.73 | 23.8 | 28.3 | 3.23 | 2.5 | -13.8
Cc1ccc2cc(C3(O)CCN(C(=O)CN4CCCC4)CC3)ccc2n1 | -2.77 | -1.39 | -1.64 | -0.537 | -4.96 | 3.53 | 11.9 | 4.91 | 2.1 | 5.13 | 0.856
CC(=O)N1CCC(c2cncc(Oc3ccccc3)n2)CC1 | -10 | 0 | 9.22 | -2.36 | -4.33 | -1.17 | 8.19 | 14 | -1.06 | 3.85 | -3.75
CCc1nc(C2CCCN2C(=O)CCc2ccc3c(c2)OCO3)no1 (configuration not stated) | -3.47 | -5.41 | 2.98 | 5.83 | 3.62 | -3.14 | -6.46 | 10.2 | 1.98 | 1.22 | 10.8
CC(NC(=O)NCCCc1n[nH]c(N)c1C#N)c1cccs1 (configuration not stated) | -4.67 | 22.8 | 38.5 | -12.2 | 6.52 | -14.1 | 16.6 | 15.9 | 8.37 | 24.1 | -7.24
COCCNC(=O)CN1CCN(c2nc(C)cs2)C(C)C1 (configuration not stated) | -6.14 | 16.2 | -5.78 | 22 | 5.11 | -1.29 | 13.3 | -1.44 | 2.97 | 15.8 | -7.53
CCc1noc(C(C)N(C)CC(=O)Nc2c(C)cccc2C)n1 (configuration not stated) | 1.06 | 11 | 6.59 | 4.7 | 4.31 | 16.8 | 8.7 | -3.6 | 4.3 | 15 | -7.1
COC(=O)c1cc(OCC2CCC2)cc(C(=O)N[C@H]2CC[C@H](O)CC2)c1 | -8.61 | 0 | -13.1 | 12.3 | -5.09 | -0.455 | 2.66 | 32.3 | 0 | 0 | 0.449
O=C([C@H]1C[C@H]2OCC[C@H]2N(C(=O)c2ccncc2)C1)N1CCCCO1 | -6.09 | 16 | -5.71 | -0.495 | 6.56 | -43.9 | 6.33 | -5.77 | 4.17 | 5 | -6.72
CCN1CCN(Cc2ccnc(-c3cccnc3)n2)CC1 | -8.52 | 20.3 | 0.102 | 1.94 | -0.79 | -1.62 | 15.3 | -6.28 | 4.3 | 16.9 | -29.4
COc1ccc(NC(=O)Cn2nc(C)c(C)cc2=O)cc1OC | -0.134 | 0 | -0.466 | 23.4 | 5.79 | 20.5 | 8.97 | 2.79 | 0.529 | 9.76 | -7.49
Cc1cc(=O)[nH]c(SCC(=O)N(C)CC2Cc3ccccc3CN2C)n1 (configuration not stated) | -6.85 | 5.41 | -2.17 | -6.16 | -0.489 | -0.744 | 5.75 | -12.2 | 6.45 | 8.64 | -4.63
Cc1cc(C)n(-c2cncc(N3CCN(C(=O)C(C)(C)C)CC3)n2)n1 | -5.22 | 5.41 | 10.4 | -2.19 | -3.71 | -0.833 | 13.3 | 10.5 | 3.96 | 1.22 | -3.42
Cc1cnn(CC2CCCN2Cc2coc(-c3cccs3)n2)c1 (configuration not stated) | -6.03 | 0 | 3.45 | -6.51 | -1.37 | 0.909 | 1.77 | 5.98 | 2.15 | 10 | -1.19
O=C(Cc1ccccc1)N1CCC2(CC(=O)N(c3ccsc3)C2)C1 (configuration not stated) | -0.7 | 8.11 | -4.26 | -6.07 | 3.52 | 11.2 | 13.8 | -6.08 | 14.8 | -28.1 | -3.9
COCc1ccc(CN2CCC(O)(Cn3ccc4ncccc43)CC2)o1 | -1.21 | 2.67 | -2.95 | 1.83 | 5.51 | 0.233 | 9.07 | 7.16 | 2.13 | 3.85 | -6.45
CN(C)S(=O)(=O)c1ccc(CN2CCCC2c2ccc[nH]2)o1 (configuration not stated) | -6.1 | -13.2 | -1.76 | -2.17 | -2.52 | -0.719 | -2.79 | -1.99 | 4.43 | -6.17 | 5.79
